From ChEMBL document CHEMBL1961873, “Compounds: GSK PKIS; Assays: Nanosyn kinase panel” (2012)

Columns and labels:
[1] = biological target: Mast/stem cell growth factor receptor Kit (Homo sapiens) (UniProt P10721); details: at 1 µM
[2] = system: Mast/stem cell growth factor receptor Kit (Homo sapiens), P10721 [D816V]; details: at 0.1 µM
[3] = system: Mast/stem cell growth factor receptor Kit (Homo sapiens), P10721 [D816V]; details: at 1 µM
[4] = system: Mast/stem cell growth factor receptor Kit (Homo sapiens), P10721 [T670I]; details: at 0.1 µM
[5] = system: Mast/stem cell growth factor receptor Kit (Homo sapiens), P10721 [T670I]; details: at 1 µM
[6] = system: Mast/stem cell growth factor receptor Kit (Homo sapiens), P10721 [V560G]; details: at 0.1 µM
[7] = system: Mast/stem cell growth factor receptor Kit (Homo sapiens), P10721 [V560G]; details: at 1 µM
[8] = biological target: Tyrosine-protein kinase Lck (Homo sapiens) (UniProt P06239); details: at 0.1 µM
[9] = biological target: Tyrosine-protein kinase Lck (Homo sapiens) (UniProt P06239); details: at 1 µM
[10] = biological target: Leukocyte tyrosine kinase receptor (Homo sapiens) (UniProt P29376); details: at 0.1 µM
Chain of Leukocyte tyrosine kinase receptor (Homo sapiens) (P29376 whole entry): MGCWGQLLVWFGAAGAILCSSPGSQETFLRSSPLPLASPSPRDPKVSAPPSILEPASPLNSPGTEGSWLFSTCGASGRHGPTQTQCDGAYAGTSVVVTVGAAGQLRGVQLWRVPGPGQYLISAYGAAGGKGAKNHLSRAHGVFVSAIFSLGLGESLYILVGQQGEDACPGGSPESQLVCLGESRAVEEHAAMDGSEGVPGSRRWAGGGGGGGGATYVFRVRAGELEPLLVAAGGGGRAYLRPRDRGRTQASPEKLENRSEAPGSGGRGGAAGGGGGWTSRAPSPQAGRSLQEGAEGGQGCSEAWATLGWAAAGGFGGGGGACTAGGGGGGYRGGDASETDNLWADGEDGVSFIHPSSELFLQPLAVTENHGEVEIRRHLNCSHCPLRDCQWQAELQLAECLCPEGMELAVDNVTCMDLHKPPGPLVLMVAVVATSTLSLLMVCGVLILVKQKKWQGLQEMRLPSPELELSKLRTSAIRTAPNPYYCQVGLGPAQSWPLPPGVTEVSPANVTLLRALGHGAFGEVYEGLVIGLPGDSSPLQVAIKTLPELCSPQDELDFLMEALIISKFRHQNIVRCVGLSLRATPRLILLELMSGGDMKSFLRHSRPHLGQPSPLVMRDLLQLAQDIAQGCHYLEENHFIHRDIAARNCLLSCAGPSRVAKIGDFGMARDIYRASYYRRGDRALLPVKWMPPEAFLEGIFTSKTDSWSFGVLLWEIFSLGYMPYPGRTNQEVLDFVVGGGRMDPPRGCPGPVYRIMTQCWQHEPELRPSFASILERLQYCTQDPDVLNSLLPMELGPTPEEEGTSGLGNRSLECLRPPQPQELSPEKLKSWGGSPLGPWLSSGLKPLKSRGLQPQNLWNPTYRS

Chain of Mast/stem cell growth factor receptor Kit (Homo sapiens), P10721 [V560G] (P10721 whole entry V560G): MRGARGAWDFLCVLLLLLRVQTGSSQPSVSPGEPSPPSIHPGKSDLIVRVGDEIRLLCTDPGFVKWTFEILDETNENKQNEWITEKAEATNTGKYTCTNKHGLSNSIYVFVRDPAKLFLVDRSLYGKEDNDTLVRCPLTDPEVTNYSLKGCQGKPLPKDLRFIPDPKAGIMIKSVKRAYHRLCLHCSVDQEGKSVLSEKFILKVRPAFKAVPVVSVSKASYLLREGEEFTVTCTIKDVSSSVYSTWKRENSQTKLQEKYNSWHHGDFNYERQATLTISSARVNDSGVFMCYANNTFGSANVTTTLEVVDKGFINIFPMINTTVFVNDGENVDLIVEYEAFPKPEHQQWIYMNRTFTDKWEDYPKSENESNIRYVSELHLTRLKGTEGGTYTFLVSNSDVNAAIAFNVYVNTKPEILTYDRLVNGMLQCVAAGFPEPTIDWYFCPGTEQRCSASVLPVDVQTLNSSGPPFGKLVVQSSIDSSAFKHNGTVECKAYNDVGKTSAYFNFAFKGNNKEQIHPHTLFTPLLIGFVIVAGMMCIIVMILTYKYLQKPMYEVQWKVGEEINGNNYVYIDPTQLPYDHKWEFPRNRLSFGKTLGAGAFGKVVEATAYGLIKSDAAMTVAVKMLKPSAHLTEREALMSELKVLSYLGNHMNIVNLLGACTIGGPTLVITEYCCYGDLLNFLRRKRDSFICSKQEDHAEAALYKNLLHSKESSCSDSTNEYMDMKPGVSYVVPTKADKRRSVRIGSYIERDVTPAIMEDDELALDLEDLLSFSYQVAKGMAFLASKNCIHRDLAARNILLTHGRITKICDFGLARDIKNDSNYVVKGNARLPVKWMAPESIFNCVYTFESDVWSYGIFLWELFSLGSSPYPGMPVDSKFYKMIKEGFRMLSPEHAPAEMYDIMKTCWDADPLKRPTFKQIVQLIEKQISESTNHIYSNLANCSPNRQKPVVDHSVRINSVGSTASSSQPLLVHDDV
Chain of Tyrosine-protein kinase Lck (Homo sapiens) (P06239 2-509 limits assumed): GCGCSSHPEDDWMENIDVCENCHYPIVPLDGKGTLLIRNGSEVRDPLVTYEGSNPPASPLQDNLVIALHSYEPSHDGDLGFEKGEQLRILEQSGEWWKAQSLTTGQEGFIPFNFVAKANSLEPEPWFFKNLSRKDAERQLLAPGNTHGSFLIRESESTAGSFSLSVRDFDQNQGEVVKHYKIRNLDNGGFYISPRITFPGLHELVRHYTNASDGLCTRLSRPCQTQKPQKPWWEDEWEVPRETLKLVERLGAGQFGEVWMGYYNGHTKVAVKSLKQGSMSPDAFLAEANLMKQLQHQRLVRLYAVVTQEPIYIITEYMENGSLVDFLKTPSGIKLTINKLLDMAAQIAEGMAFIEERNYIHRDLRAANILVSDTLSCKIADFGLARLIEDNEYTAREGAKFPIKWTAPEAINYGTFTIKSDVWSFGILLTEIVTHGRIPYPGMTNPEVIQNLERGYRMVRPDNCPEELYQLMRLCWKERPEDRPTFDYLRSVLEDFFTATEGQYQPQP
Chain of Mast/stem cell growth factor receptor Kit (Homo sapiens) (P10721 whole entry): as the sequence (P10721 whole entry V560G) above, with G560V counted along it
Chain of Mast/stem cell growth factor receptor Kit (Homo sapiens), P10721 [T670I] (P10721 whole entry T670I): as the sequence (P10721 whole entry V560G) above, with G560V, T670I counted along it
Chain of Mast/stem cell growth factor receptor Kit (Homo sapiens), P10721 [D816V] (P10721 whole entry D816V): as the sequence (P10721 whole entry V560G) above, with G560V, D816V counted along it

SMILES	inhibition [1] [%]	inhibition [2] [%]	inhibition [3] [%]	inhibition [4] [%]	inhibition [5] [%]	inhibition [6] [%]	inhibition [7] [%]	inhibition [8] [%]	inhibition [9] [%]	inhibition [10] [%]
O=C(Nc1n[nH]c2nc(-c3ccco3)ccc12)C1CC1	1.57	-0.41	0.03	1.03	2.02	3.13	6.74	1.24	3.59	1.06
NC(=O)c1ccc(Oc2nccc(-c3c(-c4ccc(F)cc4)ncn3C3CCNCC3)n2)cc1	6.05	4.42	4.25	1.23	1.77	-1.86	0.03	5.07	4.88	4.02
NCc1ccc(-n2c(-c3nonc3N)nc3cnccc32)cc1	10.8	4.7	2.04	4.14	5.42	-2.06	2.07	3.81	4.5	5.22
CN(C)CCOc1ccc(-c2cc(-c3ccc4c(c3)CCC4=NO)c(-c3ccncc3)o2)cc1	1.55	-1.77	-0.88	0.11	0.36	1.5	3.34	2.65	24.9	-0.5
Fc1ccc(-c2c(-c3ccncc3)nc3n2CCS3)cc1	9.55	0.48	4.72	2.05	3.53	-2.29	-3.6	-3.58	-1.31	3.49
CCC(=O)Nc1ccc(C)c(-c2ccc(C(=O)NCC3CC3)cc2)c1	4.74	-1.54	5.31	2.5	3.87	-0.17	-1.72	2.57	5.27	4.98
O=C(Nc1n[nH]c2nc(-c3ccc(O)cc3)c(Br)cc12)C1CC1	63.1	9.03	10.1	3.13	4.94	2.07	10.8	6.75	22.2	62.8
Nc1nccc(-c2c(-c3ccc(F)cc3)ncn2C2CCC(O)CC2)n1 (stereo not given)	17.1	-2.57	1.44	-0.22	-0.69	1.44	5.14	3.6	29.2	-1.37
Cc1ccc(C(=O)NC(C)C)cc1-c1ccc(C(=O)NCC2CC2)cc1	-4.83	14.1	-0.69	-3.01	-1.47	1.17	1.03	-1.32	0.84	-1.19
CCN(CC)Cc1ccc(Nc2nccc(-c3cnn4ncccc34)n2)cc1	93.1	1.8	4.13	19.4	80.9	8.63	61.5	1.35	15.3	4.48
CN(C)c1ccc2c(c1)/C(=C/Nc1ccc(S(N)(=O)=O)cc1)C(=O)N2	28.4	1.55	3.22	3.39	10	-1.48	-1.72	2.35	12.7	0.81
COc1cc(N2CCN(C(C)C)CC2)ccc1Nc1nc(Nc2ccc(F)cc2C(=O)NC[C@@H](O)CO)c2cc[nH]c2n1	6.9	4.14	7.71	3.52	4.77	-2.07	-1.61	-1.06	-2.81	55.2
NC(=O)c1cc(-c2ccncc2)cc(-c2ccccc2)c1N	75.5	6.4	6.94	3.99	4.83	2.91	25.1	7.95	41.6	5.44
COc1cc(Nc2ncc3c(C)nc(-c4cccc(Oc5ccccc5)c4)n3n2)cc(OC)c1OC	18.8	2.25	0.81	0.81	-0.67	-2.03	1.13	1.24	5.01	3.21
Fc1ccc(-c2ncn(C3CCNCC3)c2-c2ccnc(Oc3ccc4c(c3)OCO4)n2)cc1	9.68	4.71	5.2	3.24	3.64	-1.09	-0.53	3.98	8.64	3.89
COc1cc2ncn(-c3cc(OCCc4ccccc4)c(C(N)=O)s3)c2cc1OC	5.42	5.33	-0.63	0.21	-1.17	-2.95	-0.35	2.24	5.88	1.89
COc1cc2ncn(-c3cc(OCc4ccccc4C(F)(F)F)c(C(C)=O)s3)c2cc1OC	4.53	2.21	1.58	2.81	6.12	-1.46	1.6	4.22	9.66	2.03
c1ccc(Oc2ccc(Nc3ncc(-c4ccccc4)o3)cc2)cc1	19.9	-0.64	-0.49	2.73	5.55	-0.1	5.53	2.67	2.2	1.67
COc1cccc(/C=N/Nc2ncnc3c2cnn3-c2cccc(OC)c2)c1	6.76	2.28	4.96	1.91	4.1	3.55	0.61	2.18	8.97	5
CS(=O)(=O)CCNCc1ccc(-c2ccc3ncnc(Nc4ccc(OCc5ccccc5)c(Br)c4)c3c2)o1	3.91	4.87	2.18	2.66	1.79	-3.28	-1.19	0.4	4.79	2.96

SMILES	inhibition [1] [%]	inhibition [2] [%]	inhibition [3] [%]	inhibition [4] [%]	inhibition [5] [%]	inhibition [6] [%]	inhibition [7] [%]	inhibition [8] [%]	inhibition [9] [%]	inhibition [10] [%]
C[C@@H](Oc1cc(-n2cnc3ccc(OCC4CCN(C)CC4)cc32)sc1C(N)=O)c1ccccc1Cl	8.33	5.13	8.23	0.47	5.37	-4.48	0.38	7.42	29.8	4.38
COc1ccc2ncn(-c3cc(O[C@H](C)c4ccccc4Cl)c(C(N)=O)s3)c2c1	23.1	2.74	7.75	2.4	7.3	-1.68	0.26	-2.03	-1.76	2.73
COc1cc(Nc2ncc(-c3ccccc3)o2)cc(OC)c1OC	98.7	0.53	0.05	69.3	94.8	22.2	80.4	2.17	25	0.26
COc1cc(Nc2ncc3c(C)nc(-c4cccc(C(F)(F)F)c4)n3n2)cc(OC)c1OC	44.8	4.72	5.97	1.57	7.22	-0.27	7.67	3.24	20.1	4.18
COc1ccc(-c2ccc3c(NC(=O)C4CC4)n[nH]c3n2)cc1	6.98	3.21	2.92	0.56	3.21	4.61	2.87	-0.02	3.64	1.94
CCc1nccc2c1nc(-c1nonc1N)n2CC	0.89	0.61	-2.34	-0.13	-2.18	3.98	0.88	0.67	6.3	6.17
CCc1ccc(Oc2nccc(-c3c(-c4ccc(F)cc4)ncn3C3CCNCC3)n2)cc1	3.31	4.91	1.86	2.54	2.33	-1.42	-1.63	3.37	6.55	2.71
O=C1Nc2ccccc2/C1=C/Nc1ccc(-n2cncn2)cc1	75.9	4.37	8.01	8.82	47.4	-2.32	10.2	3.98	9.02	3.3
C[C@@H](Oc1cc(-n2cnc3ccc(OC4CCN(C)CC4)cc32)sc1C(N)=O)c1ccccc1Cl	5.22	1.72	6.14	1.3	6.17	-4.05	-2.87	-0.67	4.21	4.01
Cc1ccc(NC(=O)c2ccoc2)cc1-c1ccc(C(=O)NCC2CC2)cc1	0.22	3.87	3.1	1.06	1.82	0.04	-1.21	2.02	3.87	2.79
COc1ccc2cc(-c3c(-c4ccncc4)nc(-c4ccc(S(C)(=O)=O)cc4C)n3C)ccc2c1	4.85	1.65	4.38	2.6	4.5	1.82	-0.08	1.82	8.97	3.22
COc1cccc(-n2cnc3c(N/N=C/c4ccncc4)ncnc32)c1	83.4	0.1	3.79	-2.23	6.36	3.15	18.8	3.69	29.3	-1.69
FC(F)(F)c1cccc(Nc2nccc(-c3cnn4nc(-c5ccccc5)ccc34)n2)c1	37.3	1.06	0.54	1.8	5.77	-2.09	1.67	1.68	2.24	0.59
Fc1ccc(-c2ncn(C3CCNCC3)c2-c2ccnc(Oc3ccc(F)c(F)c3)n2)cc1	5.24	5.58	2.5	1.57	1.83	-1.36	0.87	-1.59	-1.94	2.84
COc1ccc(C2=C(N3CCc4ccccc43)C(=O)NC2=O)cc1	15.1	3.56	3.25	6.38	5.55	3.19	4.55	4.42	4.16	5.23
Cc1nnc(-c2ccc(C)c(-c3ccc(C(=O)NCc4ccc(Cl)cc4)cc3)c2)o1	3.81	4.88	1.51	2.49	7.38	-1.65	-1.05	-2.94	-1.25	1.83
CCS(=O)(=O)c1ccc(OC)c(Nc2ncc(-c3ccccc3Cl)o2)c1	85.2	0.9	0.58	0.14	24.3	3.4	8.88	4.24	10.2	1.67
CNC(=O)c1cncc(/C=C/c2c(C)cccc2C)c1	51.7	1.76	0.69	-0.72	-0.77	3.1	17.2	3.11	30	-1.27
O=C(Nc1ccc(Oc2ccc3[nH]c(NC(=O)c4ccccc4)nc3c2)cc1)Nc1cc(C(F)(F)F)ccc1F	85.1	1.52	4.26	5.51	52.1	10.4	67	2.25	14.4	1.84
